Measured values as given in PubChem BioAssay AID2228 (National Center for Advancing Translational Sciences (NCATS), 2010).
Activity calls are given as the source filed them.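 Rule for the calls: active = any rise in protein melting temperature, meaning a thermal shift above zero; inactive = the rest.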

These compounds were tested against Luciferin 4-monooxygenase (Photinus pyralis) (UniProt P08659) (assay: Thermal Shift Assay for Inhibitors of FLuc (Firefly Luciferase, Photinus pyralis) in Presence of ATP). Conditions: Purified FLuc with ATP, SYPRO Orange thermal shift; at 200 µM; stronger effect = higher value.
Source text: Firefly (Photinus pyralis) luciferase (FLuc) is widely used as a reporter in biological assays. […] In order to determine if FLuc thermal stabilization parallels inhibitor potency, a fluorescence-based thermal denaturation assay was developed in this present study. An environmentally sensitive fluorescence dye, SYPRO Orange (Invitrogen, presently Life Technologies) was utilized to monitor the fluorescence change as a function of temperature. The dye preferentially binds to the hydrophobic regions of the protein, and its high signal-to-noise ratio, large Stokes shift and high excitation wavelength make it ideal for thermal shift application. In this assay, the melting temperature (Tm) (the inflection point of the protein melt transition) was assessed for each sample tested. Differences in the Tm between controls and compound-containing samples were determined (the thermal shift or delta Tm), and compounds were ranked by the degree of their thermal shift at the top concentration (200 uM). […] FLuc catalyzes light production in bioluminescent organisms. The reaction requires luciferin, ATP and O2 as substrate, and it includes the formation of a luciferyl-AMP intermediate and the subsequent production of light, AMP, oxyluciferin and CO2. In this study, PTC124 and analogues were evaluated for their potential to stabilize FLuc in the absence and presence of ATP. This particular BioAssay is in the presence of ATP. See related BioAssay "Thermal Shift Assay for Inhibitors of FLuc (Firefly Luciferase, Photinus pyralis) in the Absence of ATP" See [6] for more details on this assay and related studies. Welch, et al. PTC124 targets genetic disorders caused by nonsense mutations. Nature 447 (2007) 87-91. D.S. Auld, N. Thorne, W.F. Maguire, and J. Inglese, Mechanism of PTC124 activity in cell-based luciferase assays of nonsense codon suppression. Proc Natl Acad Sci U S A 106 (2009) 3585-90. D.S. Auld, N. Thorne, D.T. Nguyen, and J. Inglese, A specific mechanism for nonspecific activation in reporter-gene assays. ACS Chem Biol 3 (2008) 463-70. [4]F.H. Niesen, H. Berglund, and M. Vedadi, The use of differential scanning fluorimetry to detect ligand interactions that promote protein stability. Nat Protoc 2 (2007) 2212-21. J.R. de Wet, K.V. Wood, M. DeLuca, D.R. Helinski, and S. Subramani, Firefly luciferase gene: structure and expression in mammalian cells. Mol Cell Biol 7 (1987) 725-37. Auld, et al. Molecular Basis for the High Affinity Binding and Stabilization of Firefly Luciferase by PTC124. Proc Natl Acad Sci U S A, accepted.
Assay Protocol: 1.8 uM FLuc was tested in Tris-acetate buffer (pH 7.6) or phosphate buffer saline (pH 7.4). ATP final concentration was 2 mM. Compounds were tested at 200 uM. Data was captured on an iQ5 Real Time PCR Detection system (Bio-Rad) using a temperature range from 20 to 95C in increments of 1C and a ramping rate of 0.1C/s. Fluorescence intensity changes (Ex 490/Em 575 nm) were monitored with a charge-coupled device (CCD) camera. Buffer: 50 mM Tris-acetate, pH 7.6 (with or without 2 mM ATP); 1X PBS, pH 7.4 (with or without 2 mM ATP)

Luciferin 4-monooxygenase (Photinus pyralis), sequence (P08659 whole entry, looked up): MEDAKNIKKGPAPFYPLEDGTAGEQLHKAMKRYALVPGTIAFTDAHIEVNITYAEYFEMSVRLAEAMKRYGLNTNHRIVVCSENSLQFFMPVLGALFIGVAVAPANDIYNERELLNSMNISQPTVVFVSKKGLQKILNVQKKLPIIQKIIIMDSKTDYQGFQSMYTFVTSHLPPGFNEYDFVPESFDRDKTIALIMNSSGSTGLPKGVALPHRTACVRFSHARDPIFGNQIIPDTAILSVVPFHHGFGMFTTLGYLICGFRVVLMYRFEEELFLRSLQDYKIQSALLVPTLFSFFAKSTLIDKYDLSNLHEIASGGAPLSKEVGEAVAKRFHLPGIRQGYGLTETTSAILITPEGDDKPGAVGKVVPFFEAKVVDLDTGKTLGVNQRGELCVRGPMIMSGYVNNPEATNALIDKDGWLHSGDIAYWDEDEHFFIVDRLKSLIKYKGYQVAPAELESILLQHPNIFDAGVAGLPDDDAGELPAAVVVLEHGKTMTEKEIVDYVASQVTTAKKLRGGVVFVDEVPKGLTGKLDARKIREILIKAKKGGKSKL

Thermal shift (delta Tm), active:
O=C(O)c1ccccc1-c1noc(-c2ccccc2F)n1 5.48 C
O=C(O)c1ccc(-c2noc(-c3ccccc3F)n2)cc1 11.6 C
O=C(O)c1cccc(-c2noc(-c3cccc(Cl)c3)n2)c1 11.8 C
Nc1ncnc2c1ncn2[C@@H]1O[C@H](COP(=O)(O)OC(=O)c2cccc(-c3noc(-c4ccccc4F)n3)c2)[C@@H](O)[C@H]1O 12.6 C
NC(=O)c1cccc(-c2noc(-c3ccccc3F)n2)c1 6.12 C
O=C(O)c1cccc(-c2noc(-c3ccccc3F)n2)c1 13.1 C
NC(=O)c1ccccc1-c1noc(-c2ccccc2F)n1 3.72 C
Fc1ccccc1-c1nc(-c2cccc(-c3nn[nH]n3)c2)no1 6.04 C
